High-throughput results from PubChem BioAssay.
Only some compounds are listed: those with a hit (about 3.3% of all), similar ones and a draw of the others.
AmpC no deterg: qHTS Inhibitors of AmpC Beta-Lactamase (assay without detergent); P00811; AmpC nitrocefin hydrolysis, absorbance 480 nm, 0.0001% Triton; Potency, µM (titrated, usually from 57.1 µM), without a hit: top-dose activity change, negative = inhibition, hits mostly inhibitors; 330,000 tested, 0.52% active;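 also: plate controls were no compound for no effect and no enzyme for full effect; nearly all actives have a fitted effect of over 20% in size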
Target sequence (P00811 whole entry, looked up): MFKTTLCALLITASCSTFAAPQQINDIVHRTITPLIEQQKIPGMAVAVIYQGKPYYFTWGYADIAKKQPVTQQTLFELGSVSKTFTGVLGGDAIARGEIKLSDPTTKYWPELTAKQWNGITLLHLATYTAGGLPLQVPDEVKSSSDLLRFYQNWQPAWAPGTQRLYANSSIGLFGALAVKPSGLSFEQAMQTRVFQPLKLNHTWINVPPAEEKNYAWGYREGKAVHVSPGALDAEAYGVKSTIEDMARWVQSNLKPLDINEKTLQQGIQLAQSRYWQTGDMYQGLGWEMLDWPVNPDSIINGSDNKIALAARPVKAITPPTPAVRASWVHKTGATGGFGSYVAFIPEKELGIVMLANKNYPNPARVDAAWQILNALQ
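20 mM phosphate pH 7.0 + 0.01% (detergent screen) or 0.0001% Triton X-100; 5.3 nM AmpC reagent; cpd preinc 15 min RT; nitrocefin (800 uM stock) to start; A480 q20 s × 4 min; Activity was normalised to no-enzyme and no-compound control wells.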
Sm TGR block: qHTS Assay for the Inhibitors of Schistosoma Mansoni Peroxiredoxins. purified TGR, DTNB reduction, TNB absorbance 405 nm. Schistosoma mansoni thioredoxin glutathione reductase (TGR), Q962Y6. AID 485364, 2010. Potency, µM (titrated, usually from 114 µM), without a hit: at the top dose activity change, negative = inhibition, most hits filed as inhibitors. 360,000 tested, 3% active; also: nearly all actives have a fitted effect of over 60% in size
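TGR 20 nM + NADPH 100 uM (dispensed conc.), cpd preinc 15 min RT; start with NADPH (500 uM addition) then DTNB (15 mM addition). Kinetic TNB absorbance, 405 nm filter. Four-parameter Hill fit across titration.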
AmpC detergent: qHTS Inhibitors of AmpC Beta-Lactamase (assay with detergent); P00811; AmpC hydrolysis of nitrocefin, absorbance 480 nm, 0.01% Triton; Potency, µM (doses to about 114 µM), inactives show at the top dose activity change, negative = inhibition, usual class: inhibitors; 370,000 tested, 0.041% active;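 also: 0% = no-compound wells and -100% = no-enzyme wells; nearly all actives have a fitted effect of over 25% in size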
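20 mM phosphate pH 7.0 + 0.01% (detergent screen) or 0.0001% Triton X-100; 5.3 nM AmpC reagent; cpd preinc 15 min RT; nitrocefin (800 uM stock) to start; A480 q20 s × 4 min; Activity was normalised to no-enzyme and no-compound control wells.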
The depositor's hits bear a star; ? = inconclusive; . = no result given. Calls follow the shape of the dose curve; as a rule, active = well fitted curve in the direction sought with a large enough effect; inconclusive = small, poorly fitted or top-dose-only effect, or another doubt; inactive = no such curve, though single readings can be large; an effect the other way counts as inactive or inconclusive. Unless noted, % is scaled to controls: 0 for no effect and ±100 for the full control effect; potency is read from the fitted curve at half-maximal effect.

SMILES | AmpC no deterg | Sm TGR block | AmpC detergent
CC1=C(C(=O)OCCBr)C(c2cccc3ccccc23)NC(=O)N1 (stereo unspecified) | -24% | 40µM* | ?
CCOc1ccc(N2C(=O)CC(Sc3n[nH]c(-c4ccccc4)n3)C2=O)cc1 (stereo unspecified) | -30% | 0.63µM* | -3%
CC(=O)c1ccc(NC(=S)NCc2ccc(Cl)cc2Cl)cc1 | -46% | -32% | ?
N#Cc1cc([N+](=O)[O-])c(-n2nnc3ccccc32)c([N+](=O)[O-])c1 | -13% | 14µM* | 1%
COc1cc2cc(C(c3nnnn3Cc3ccc(F)cc3)N3CCCCCC3)c(=O)[nH]c2cc1OC (stereo unspecified) | 69% | ? | ?
O=C(COC(=O)C1CC2C=CC1C2)NCc1ccc(F)cc1 (stereo unspecified) | -28% | -11% | -8%
CC1(C)CC(=O)C2=C(C1)OC(N)=C(C#N)C2c1ccoc1 (stereo unspecified) | 1% | -15% | 2%
CCCCOc1cccc(C(=O)NC(=S)Nc2ccc(Cl)c(C(=O)O)c2)c1 | -33% | 0% | 4%
Cc1ccc(C(=O)OCN2C(=O)c3ccccc3C2=O)o1 | -11% | -16% | ?
CCC(=O)Nc1ccccc1 | -16% | -22% | -7%
COc1ccccc1COC(=O)CN1C(=O)NC2(CCCCC2C)C1=O (stereo unspecified) | -5% | -1% | ?
O=C(O)c1cc([N+](=O)[O-])cc2c1C=Cc1ccccc1O2 | -24% | 0% | -8%
COc1cc(-c2noc(C)c2C#Cc2ccccn2)cc(OC)c1OC | 50% | 35µM* | ?
COc1ccccc1NC(=O)CSc1nccc(-c2ccco2)n1 | -40% | 25µM* | -4%
COc1ccc(C(=O)Nc2cccc(/C=C(\CCC(=O)O)c3nc4ccccc4s3)c2)cc1 | -9% | -5% | -7%
Cc1ccc(CNCC2CCCO2)s1 (stereo unspecified) | 3% | 0% | ?
Cc1cccc(-c2nc(CS(=O)CC(=O)N3CC(C)CC(C)C3)c(C)o2)c1 (stereo unspecified) | 115% | 35µM* | -10%
CCCOC(=O)c1ccc(NC(=O)Cn2nnc3sc4c(c3c2=O)CCC(C(C)(C)C)C4)cc1 (stereo unspecified) | . | 10% | 8%
Cc1ccn2cc(CCNC(=O)Cc3cccs3)nc2c1 | -7% | 12% | 7%
O=C(CCl)N(CCCNC(=O)C(F)(F)F)c1ccc([N+](=O)[O-])cc1 | -5% | 2.8µM* | -1%
O=C(/C=C/c1ccc(O)cc1)c1ccc(NC2=C(N3CCCCC3)C(=O)c3ccccc3C2=O)cc1 | -32% | 25µM* | -12%
O=S(=O)(c1ccc(NC(=S)NCc2cccnc2)cc1)N1CCCCC1 | -41% | 32µM* | 7%
COCCn1c(SCC(=O)NC2CCCCC2)nnc1-c1ccco1 | -10% | 9% | -10%
N#CC1CCCc2c1[nH]c1ccc([N+](=O)[O-])cc21 (stereo unspecified) | -23% | 13% | -13%
COc1ccc2c(c1)CC/C(=C\Nc1ccc3c(c1)OCO3)C2=O | 10µM* | 6.3µM* | -8%
SMILES | AmpC no deterg | Sm TGR block | AmpC detergent
Cc1ccc(C2C(C(=O)c3cc4ccccc4o3)=C(O)C(=O)N2CCN2CCOCC2)cc1 (stereo unspecified) | 15% | 32µM* | -5%
CCOC(=O)c1ccc(NC(=O)C(=O)NCc2ccc(/C=C(/C#N)C(=O)NCCOC)o2)cc1 | -12% | 6% | -1%
COc1ccc(C(=O)NCS(=O)(=O)c2ccc(C)cc2)cc1 | -13% | 11µM* | -6%
Cc1sc2ncn(CC(=O)N(C)c3ccc(C(C)C)cc3)c(=O)c2c1S(=O)(=O)N1CCC(C)CC1 | . | -21% | -1%
Cc1ccc(S(=O)(=O)c2ccc([N+](=O)[O-])cn2)cc1 | -18% | 0.1µM* | -11%
O=C(O)/C=C/C(=O)N(CC1CCCO1)C1CC(=O)N(c2c(Cl)cccc2Cl)C1=O (stereo unspecified) | -14% | 40µM* | 1%
CCc1ccccc1NC(=O)N1CCC(CN2CCc3ccccc3C2)CC1 | . | -6% | 16%
O=C(CSc1oc(-c2cccs2)nc1S(=O)(=O)c1ccccc1)NC1CCCCC1 | -45% | 11% | ?
O=C(c1nnsc1S(=O)c1ccc(Cl)cc1)N1CCOCC1 (stereo unspecified) | -36% | 2.5µM* | ?
CN1CCN(C(=O)C2=C[C@H](c3ccccc3)C[C@H](OCc3ccc(CO)cc3)O2)CC1 | 77% | ? | 7%
CCOC(=O)CN1C(=O)c2ccccc2C1=O | -14% | 4% | 2%
COc1ccc(CCNS(=O)(=O)c2ccc(N3CCCCS3(=O)=O)cc2)cc1 | . | 0% | 11%
O=C(COC(=O)Cc1ccc(S(=O)(=O)N2CCCCC2)s1)Nc1ccc2c(c1)OCO2 | -55% | -25% | ?
Cc1ccc(C(=O)C2=C(O)C(=O)N(c3ncccn3)C2c2cccc(Cl)c2)o1 (stereo unspecified) | -19% | 11µM* | -7%
Cc1ccc(-c2nc(CN(CC3CCC3)CC3CCCO3)c(C)o2)s1 (stereo unspecified) | 21% | 56µM* | 6%
CCOc1cc(C(=O)N2CCn3c4c(c5cc(C)ccc53)CCCC42)cc(OCC)c1OCC (stereo unspecified) | . | -8% | 1%
COc1cc(C2c3c(n[nH]c3C)C(=O)N2c2ccc(Br)cc2)ccc1O (stereo unspecified) | -32% | 4.5µM* | -16%
N#Cc1cc2c(nc1Cl)CCC2 | -3% | 1% | 2%
COc1cc(OC)c(NS(=O)(=O)c2cc(C(=O)OC(C)C(=O)NC3CC3)c(Cl)cc2Cl)cc1Cl (stereo unspecified) | 40% | -5% | 3%
C#CCOCCOCCOCCNc1nc(N2CCN(C(=O)CCCCCCCCCCNC(=O)[C@H](CCCCN)n3cc(CCO)nn3)CC2)nc(N2CCN(C(=O)CCCCCCCCCCNC(=O)[C@@H]([C@H](C)O)n3cc(C)nn3)CC2)n1 | 286% | 18µM* | 6%
COc1ccccc1N1C(=O)CC(N(O)c2ccccc2)C1=O (stereo unspecified) | -12% | 40µM* | -2%
Cc1nonc1NCn1nnc2ccccc21 | -8% | 35µM* | -18%
Cc1cc(NC(=O)CN2C(=O)CC(c3ccco3)Sc3ccccc32)no1 (stereo unspecified) | -23% | 16µM* | 2%
CCOC(=O)C1=C(CSc2nc(-c3ccccc3)ccc2C#N)OC(N)=C(C#N)C1c1ccc(OC)cc1 (stereo unspecified) | -53% | -27% | -12%
CC(=O)Nc1cccc(-c2cnc(N)c(C(=O)c3cccnc3)n2)c1 | -27% | . | .
SMILES | AmpC no deterg | Sm TGR block | AmpC detergent
COc1ccc(CN2CCCCCC2)cc1 | -16% | 18% | ?
Cc1ccc(C(=O)OCC(=O)NC(C)C2CC3CCC2C3)cc1N (stereo unspecified) | -18% | . | .
C/C(=N/NC(=O)OC(C)(C)C)c1ccco1 | -5% | -20% | -6%
CCOc1ccccc1Oc1nc(C)nc2c1oc1ccccc12 | . | 7% | 11%
O=C1C2Sc3[nH]c(=O)sc3C(c3ccccc3)C2C(=O)N1c1ccccc1 (stereo unspecified) | 18µM* | -15% | -9%
O=C(CC1Sc2ccc(C(F)(F)F)cc2NC1=O)Nc1ccc(Cl)c(C(F)(F)F)c1 (stereo unspecified) | . | 5% | 10%
O=C(Nc1cccc(F)c1)c1ccc2snnc2c1 | . | 1% | 16%
O=C(CN1CCN(c2ccccc2F)CC1)NC(=O)NCc1ccco1 | 23% | 28µM* | -3%
